These results are taken from PubChem BioAssay (NCATS).

SMILES strings stand for the structures. Results filed as inconclusive are left out. Where a call stands in place of a potency, no number is given. Activity calls are given as the source filed them. Calls follow the shape of the dose curve; as a rule, active = well fitted inhibition curve with a large enough effect; inconclusive = small, poorly fitted or top-dose-only effect; inactive = no such curve, though single readings can be large or run the other way.
Potency is read from the fitted curve at half-maximal effect.

This assay deals with Zika virus NS2B-NS3 protease (linked construct). In words: Primary screen NINDS Rhodamine qHTS for Zika virus inhibitors (AID 1347160). Also: nearly all actives have a fitted effect of over 55% in size. Particulars: purified NS2B-NS3 protease, Rhodamine110 substrate fluorescence; series mostly up to 57.1 µM. From the text:
Avindra Nath, Ph.D., National Institute of Neurological Disorders and Stroke (NINDS), Bethesda, MD
Radhakrishnan Padmanabhan, Ph.D., Georgetown University (GU), Washington D.C.
Zika Virus causes congenital defects, including microcephaly and is associated with Guillain-Barre syndrome, eningoencephalitis and myelitis in infected adult. […] Using a target-based approach, we hope to establish a screening paradigm to uncover novel, cell-active NS2B-NS3 protease (Zika Virus) specific inhibitors from NCATS' collection of small molecules using qHTS.
Four assay panel was created to identify potential Zika Virus inhibitors. Namely, (1) GU unlinked NS2B-NS3 AMC tagged protease qHTS, (2) GU unlinked NS2B-NS3 Rhodamine tagged protease qHTS, (3) NINDS linked NS2B-NS3 AMC tagged protease qHTS, (4) NINDS linked NS2B-NS3 Rhodamine tagged protease qHTS. Active compounds were re-acquired and re-screened to confirm inhibition. Inhibitors were further screened against various confirmatory and counterscreens in dose response format.
Early Translation Branch (ETB)
National Center for Advancing Translational Sciences (NCATS), Rockville, MD
National Institute of Health (NIH), Bethesda, Maryland
For the linked assay, Nath lab (NINDS) provided the purified linked NS2B-NS3 protease which is consists of hydrophilic domain of NS2B linked to the NS3 protease domain by a flexible (-[…]-) linker. Control compound aprotinin is obtained from Thermo Scientific (#78432; Waltham, Massachusetts). Rhodamine110 substrate ([N-Cbz]-Nle-Lys-Arg-Arg-Rhod110-Arg-Arg-Lys-Nle-[N-Cbz]) was purchased from either Genscript or Bachem.
1536-well Protease (Rhodamine110 Substrate) Assay:
Briefly, 3 microL of enzyme (25 nM final concentration), in assay buffer (10 mM Tris-HCl pH 8.0 with 0.01% Tween 20) were dispensed into a 1,536-well solid-bottom black plate (Greiner Bio One, Monroe, NC). Twenty-three nL of compounds (final concentration range 7.28 nM to 114 microM) or control Aprotinin (final concentration range 3.47 nM to 114 microM) were transferred via Wako Pin-tool (Wako Automation, Richmond, VA). Samples were incubated (room temperature, protected from light) for 15 minutes followed by a 1 microL Rhodamine110 substrate addition (1.5 microM final concentration). Plates were then immediately read on a ViewLux High-throughput CCD imager (PerkinElmer, Waltham, MA) equipped with FITC fluorescence optics (480(20) nm excitation, 540(25) nm emission), then incubated (room temperature, protected from light) for 15 minutes (~15% conversion). The change in fluorescence intensity over the 15-minute reaction period was normalized against no-inhibitor and no-enzyme controls and the resulting percent inhibition data were fitted to a 4-parameter Hill equation. Aprotinin was used as intraplate control.
Turning to `N#CCNC(=O)c1ccc(-c2ccnc(Nc3ccc(N4CCOCC4)cc3)n2)cc1`, the Potency result is “inactive”.
On the same count and under the same terms, in the case of `O=C(O)Cn1nnc(-c2cc(N3CCC(Oc4cc(F)ccc4Br)CC3)no2)n1` it was “inactive”; in that of `COc1cc2nccc(Oc3ccc(NC(=O)C4(C(=O)Nc5ccc(F)cc5)CC4)cc3)c2cc1OC`, “inactive”.
Same read-out and setting: in the case of `COC(=O)c1ccc2c(C(=Nc3ccc(N(C)C(=O)CN4CCN(C)CC4)cc3)c3ccccc3)c(O)[nH]c2c1` it was “inactive”.
Regarding `Cc1cc(N2CCOCC2)cc2[nH]c(-c3c(NC[C@@H](O)c4cccc(Cl)c4)cc[nH]c3=O)nc12`, the Potency result was “inactive”.
In the case of `Cc1cnc(-c2cnc(NCCNc3ccc(C#N)cn3)nc2-c2ccc(Cl)cc2Cl)[nH]1`, the Potency result is “inactive”.
Take `Fc1cc(-c2cccc3ncc(-c4cnn(C5CCNCC5)c4)nc23)cc(F)c1CN1CCOCC1`: the Potency entry is “inactive”.
Still for that read-out and setting: in the case of `CC(C)c1nn(-c2c(Cl)cccc2Cl)c2nc(Cc3ccc(OCCO)cc3)[nH]c(=O)c12` it was “inactive”.
In the case of `Cn1cc(-c2[nH]c3cc(NC(=O)[C@H](N)C4CCCCC4)cc4c3c2C=NNC4=O)cn1`, the Potency entry is “inactive”.
On the same count and under the same terms, in the case of `CNC(=O)c1cc(Oc2ccc(NC(=O)Nc3cc(C(C)(C)C)nn3-c3ccc4ncccc4c3)c(F)c2)ccn1` it was “inactive”.
The same measure, in the same setting: in the case of `COc1cccc2nc(-c3cccs3)nc(NN3C(=O)C=C(C)C3=O)c12` it was “inactive”; in that of `CCS(=O)(=O)c1cccc(-c2cc(C(=O)NC3CCN(C)CC3)c(C)c3[nH]c4ncc(C)cc4c23)c1`, “inactive”.
Same read-out and setting: then `CS(=O)(=O)c1ccc(-c2cnc(N)c(C(=O)Nc3ccccc3)n2)cc1`, with “inactive”; and `COC(=O)Nc1ccc(-c2nc(N3CCOCC3)c3cnn(C4CCN(Cc5cccnc5)CC4)c3n2)cc1`, with “inactive”.
As to `CCCn1c(=O)c2[nH]c(-c3cnn(Cc4cccc(C(F)(F)F)c4)c3)nc2n(CC)c1=O`, the Potency result is “inactive”.
The same measure, in the same setting: in the case of `Nc1cccc(-c2cc3c(Oc4cccc(O)c4)ncnc3[nH]2)c1` it was “inactive”.
As for `Cc1cc(Nc2cc(N3CCN(C)CC3)nc(Sc3ccc(NC(=O)C4CC4)cc3)n2)n[nH]1`, the Potency result was “inactive”.
Still for that read-out and setting: then `CC1(O)CC(c2nc(-c3ccc4ccc(-c5ccccc5)nc4c3)c3c(N)nccn23)C1` (stereo not given), with “inactive”.
Same read-out and setting: in the case of `CC[C@@]1(O)C(=O)OCc2c1cc1n(c2=O)Cc2cc3cc(O)ccc3nc2-1` it was 20 µM (active); in that of `CCn1cc(-c2ccnc3[nH]c(-c4cccc(CN(C)C)c4)cc23)c(-c2ccc(NC(=O)N(C)C)cc2)n1`, “inactive”.
Take `CC(=O)c1c(C)c2cnc(Nc3ccc(N4CCNCC4)cn3)nc2n(C2CCCC2)c1=O`: the activity change, negative = inhibition was 8.21% [at 4.91 µM] (inactive).
Consider `CNC(=O)c1c(F)cccc1Nc1nc(Nc2cc3c(cc2OC)CCN3C(=O)CN(C)C)nc2[nH]ccc12`, for which the Potency result is “inactive”.
The same measure, in the same setting: in the case of `CC(C)c1noc(N2CCC(COc3ccc(-c4ccc(S(C)(=O)=O)cc4)nc3)CC2)n1` it was “inactive”.
Still for that read-out and setting: then `Clc1cccc(-c2nnnn2Cc2cccnc2)c1Cl`, with “inactive”.
Still for that read-out and setting: then `OCCCNc1cc(-c2ccnc(Nc3cccc(Cl)c3)n2)ccn1`, with “inactive”; and `CCCNC(=O)Nc1ccc(Oc2ncnc3cc(OC)c(OC)cc23)cc1Cl`, with “inactive”; and `CC1COC2(CCN(c3nc(=O)c4cc(C(F)(F)F)cc([N+](=O)[O-])c4s3)CC2)O1` (stereo not given), with “inactive”.
Turning to `CN(C1CCc2c(c3ccccc3n2CC(=O)O)C1)S(=O)(=O)c1ccc(F)cc1` (stereo not given), the Potency result was “inactive”.
As for `COc1cccc(Nc2c(C(N)=O)cnc3c(C)cc(S(=O)(=O)c4cccc(C(=O)N(C)C)c4)cc23)c1`, the Potency entry is “inactive”.
Same read-out and setting: in the case of `COc1cc2c(NC3CCN(C(C)C)CC3)nc(C3CCCCC3)nc2cc1OCCCN1CCCC1` it was “inactive”; in that of `NC(=O)c1c(OCc2c(F)cc(Br)cc2F)nsc1NC(=O)NCCCCN1CCCC1`, “inactive”.
Take `O=C(Nc1cc(C(F)(F)F)cc(C(F)(F)F)c1)c1cc(Cl)ccc1O`: the Potency is 7.94 µM (active).
On the same count and under the same terms, in the case of `Cc1cc(Nc2ncnc3ccc(-c4ccc(CNCCS(C)(=O)=O)o4)cc23)ccc1Oc1ccn2ncnc2c1` it was “inactive”; in that of `Nc1nccc(Oc2ccc(NC(=O)c3c[nH]cc(-c4ccc(F)cc4)c3=O)cc2F)c1Cl`, “inactive”; in that of `CC(O)C1C(=O)N2C(C(=O)O)=C(SC3CNC(C(=O)N(C)C)C3)C(C)C12` (stereo not given), “inactive”.
On the same count and under the same terms, in the case of `Cc1nc(Nc2n[nH]c3c2CN(C(=O)N[C@H](CN(C)C)c2ccccc2)C3(C)C)c2sccc2n1` it was “inactive”; in that of `NCC(=O)Nc1ccc(-n2nc(C(F)(F)F)cc2-c2ccc3c(ccc4ccccc43)c2)cc1`, “inactive”.
As for `COc1ccc(F)c(F)c1C(=O)c1cnc(NC2CCN(S(C)(=O)=O)CC2)nc1N`, the Potency result was “inactive”.
Consider `CC(C)(O)CCc1ccc(OCc2cc(-c3cccc(OC(F)F)c3)c3ncccc3c2)cc1`, for which the Potency result is “inactive”.
Still for that read-out and setting: in the case of `Nc1ncnc2c1c(-c1cnc3[nH]ccc3c1)nn2C1CCCC1` it was “inactive”.
